According to PubChem BioAssay (NCI):
This is part of a sample that, as a whole, favours compounds with a hit. Of some 79,000 tested, about 15% had one in any assay. The source made the active and inactive calls. No stated cut-off is given here; in the data, active means growth inhibition above about 70%; inactive means the rest.

Columns and labels:
[1] = NCI Yeast Anticancer Drug Screen. Data for the rad52 strain (AID 147);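 further: 0% = growth of vehicle-treated control cultures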; settings: S. cerevisiae rad52 mutant growth inhibition, hits give high values
How it was run: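 Genetically altered yeast (DNA damage repair defect) treated with compound; inhibition calculated relative to vehicle.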

[2] = NCI Yeast Anticancer Drug Screen. Data for the wt1 strain (AID 149);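 further: 0% = growth of vehicle-treated wt1 cultures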; settings: S. cerevisiae wt1 strain (SPY 50644) growth inhibition, hits give high values
How it was run: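 Measured: growth of wt1 yeast under compound versus vehicle treatment, reported as inhibition.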

[3] = NCI Yeast Anticancer Drug Screen. Data for the mgt1 strain (AID 153); settings: S. cerevisiae mgt1 mutant growth inhibition, hits give high values
How it was run: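 Read-out: yeast growth inhibition vs vehicle control. Strain mgt1, drawn from a panel altered in DNA damage repair or cell cycle control.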

[4] = NCI Yeast Anticancer Drug Screen. Data for the rad50 strain (AID 155);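 further: 0% = growth of vehicle-only cultures of the same strain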; settings: S. cerevisiae rad50 strain growth inhibition, hits give high values
How it was run: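 Growth of the mutant yeast was measured after compound exposure and referenced to vehicle-treated cultures.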

[5] = NCI Yeast Anticancer Drug Screen. Data for the mec2-1 strain (AID 157); settings: S. cerevisiae mec2-1 strain, hits give high values
How it was run: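 Cells of the genetically defined mec2-1 yeast strain are incubated with test compound. Inhibition of growth is calculated against vehicle-treated controls.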

[6] = NCI Yeast Anticancer Drug Screen. Data for the rad14 strain (AID 159);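 further: 0% = growth of vehicle-treated control cultures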; settings: S. cerevisiae rad14 strain growth inhibition, hits give high values
How it was run: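 Here, inhibition of yeast growth was measured after compound exposure, using a strain with a genetic defect in DNA damage repair and vehicle-treated cultures as the reference.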

[7] = NCI Yeast Anticancer Drug Screen. Data for the sgs1 mgt1 strain (AID 161);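 further: 0% = growth of cultures given vehicle only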; settings: S. cerevisiae sgs1 mgt1 strain, hits give high values
How it was run: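 Mutant yeast exposed to compound; growth scored against vehicle-only wells.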

[8] = NCI Yeast Anticancer Drug Screen. Data for the CLN2oe strain (AID 163);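 further: 0% = growth of vehicle-only control cultures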; settings: S. cerevisiae CLN2oe strain, hits give high values
How it was run: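 Strain altered in cell-cycle control, incubated with compound; growth compared to solvent-treated controls.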

[9] = NCI Yeast Anticancer Drug Screen. Data for the cln2 rad14 strain (AID 165);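 further: 0% = growth equal to vehicle treated cultures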; settings: S. cerevisiae cln2 rad14 strain, hits give high values
How it was run: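 The screen exposed genetically defined yeast (cln2 rad14) to test compounds and scored growth inhibition relative to vehicle-treated controls.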

[10] = NCI Yeast Anticancer Drug Screen. Data for the bub3 strain (AID 167); settings: S. cerevisiae bub3 mutant strain, hits give high values
How it was run: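 Whole-cell yeast assay. The mutant strain was incubated with compounds, and growth inhibition was determined by comparison with vehicle-treated cells.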

[11] = NCI Yeast Anticancer Drug Screen. Data for the wt2 strain (AID 169);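 further: 0% = growth of vehicle-treated yeast cultures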; settings: S. cerevisiae wt2 strain growth inhibition, hits give high values
How it was run: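 Steps: yeast strain treated with compound; growth recorded; inhibition calculated relative to cultures given vehicle alone.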

[12] = NCI Yeast Anticancer Drug Screen. Data for the mlh1 strain (AID 171);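 further: 0% = growth of vehicle-treated control cultures of the same strain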; settings: S. cerevisiae mlh1 strain growth inhibition, hits give high values
How it was run: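 Yeast screen: mutant strain plus compound, growth scored against vehicle control wells.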

[13] = NCI Yeast Anticancer Drug Screen. Data for the sgs1 strain (AID 173);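 further: 0% = growth of vehicle-only control cultures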; settings: S. cerevisiae sgs1 mutant, hits give high values
How it was run: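 Inhibition of yeast growth served as the measure. The mutant strain was treated with each compound, and growth was normalised to cultures receiving vehicle alone.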

[14] = NCI Yeast Anticancer Drug Screen. Data for the mlh1 rad18 strain (AID 175); settings: S. cerevisiae mlh1 rad18 strain growth inhibition, hits give high values
How it was run: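 Compound-treated yeast growth, normalised to vehicle controls. Strain bears defined DNA repair mutations.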

[15] = NCI Yeast Anticancer Drug Screen. Data for the rad18 strain (AID 177); settings: S. cerevisiae rad18 mutant growth inhibition, hits give high values
How it was run: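 Inhibition values reflect reduced yeast growth compared with vehicle-treated controls, using a strain engineered with a DNA damage repair defect.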

[16] = NCI Yeast Anticancer Drug Screen. Data for the rad50EPP+ strain (AID 151);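 further: 0% = growth of vehicle-treated control cultures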; settings: S. cerevisiae rad50 mutant strain, hits give high values
How it was run: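 Strain rad50EPP+; compound exposure; % growth inhibition vs vehicle.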

[17] = at 5.0 µM (retest, dose inferred, filed as 0.5)
[18] = at 50.0 µM (retest, dose inferred, filed as 5.0)

Measured: growth inhibition

Cc1cccc2c(NCCCN(C)C)c3c([N+](=O)[O-])ccc(C)c3nc12
active: [1]; at 1.2 µM 76% | [1]; at 3.7 µM 91% | [1]; at 11.0 µM 94% | [1]; at 33.0 µM 97% | [1]; at 100.0 µM 97% | [2]; at 33.0 µM 95% | [2]; at 100.0 µM 97% | [3]; at 33.0 µM 98% | [3]; at 100.0 µM 98% | [4]; at 3.7 µM 79% | [4]; at 11.0 µM 92% | [4]; at 33.0 µM 94% | [4]; [18] 78% | [4]; at 50.0 µM 97.8% | [4]; at 100.0 µM 96% | [5]; at 11.0 µM 96% | [5]; at 33.0 µM 98% | [5]; at 50.0 µM 96.9% | [5]; at 100.0 µM 98% | [6]; at 1.2 µM 98% | [6]; at 3.7 µM 98% | [6]; at 11.0 µM 99% | [6]; at 33.0 µM 99% | [6]; at 100.0 µM 98% | [7]; at 50.0 µM 96.8% | [8]; at 33.0 µM 88% | [8]; at 100.0 µM 96% | [9]; [18] 95% | [9]; at 50.0 µM 91% | [10]; at 33.0 µM 90% | [10]; [18] 97% | [10]; at 50.0 µM 72.2% | [10]; at 100.0 µM 96% | [11]; at 33.0 µM 95% | [11]; at 100.0 µM 97% | [12]; at 33.0 µM 97% | [12]; at 100.0 µM 98% | [13]; at 1.2 µM 85% | [13]; at 3.7 µM 92% | [13]; at 11.0 µM 95% | [13]; at 33.0 µM 98% | [13]; at 100.0 µM 98% | [14]; at 50.0 µM 97.1% | [15]; at 1.2 µM 96% | [15]; at 3.7 µM 96% | [15]; at 11.0 µM 96% | [15]; at 33.0 µM 96% | [15]; at 100.0 µM 96%
inactive: [2]; at 1.2 µM 5% | [2]; at 3.7 µM 13% | [2]; at 11.0 µM 39% | [3]; at 1.2 µM 8% | [3]; at 3.7 µM 20% | [3]; at 11.0 µM 69% | [4]; at 1.2 µM 54% | [4]; [17] 1% | [5]; at 1.2 µM 22% | [5]; at 3.7 µM 61% | [5]; [17] -2% | [5]; [18] 11% | [7]; [17] 12% | [7]; [18] 46% | [8]; at 1.2 µM -2% | [8]; at 3.7 µM 9% | [8]; at 11.0 µM 41% | [9]; [17] 49% | [10]; at 1.2 µM -8% | [10]; at 3.7 µM -6% | [10]; [17] -24% | [10]; at 11.0 µM 16% | [11]; at 1.2 µM 4% | [11]; at 3.7 µM 15% | [11]; at 11.0 µM 49% | [12]; at 1.2 µM 8% | [12]; at 3.7 µM 18% | [12]; at 11.0 µM 63% | [14]; [17] 12% | [14]; [18] 61%

CCC[CH2][Ge]([CH2]CCC)([CH2]CCC)[O]C(=O)C(O)c1ccccc1 (stereo unspecified)
active: [1]; at 33.0 µM 88% | [1]; at 100.0 µM 98% | [3]; at 33.0 µM 93% | [3]; at 100.0 µM 99% | [4]; [17] 95% | [4]; at 33.0 µM 90% | [4]; [18] 95% | [4]; at 50.0 µM 90.2% | [4]; at 100.0 µM 97% | [5]; at 50.0 µM 90.5% | [5]; at 100.0 µM 99% | [6]; at 100.0 µM 99% | [7]; [17] 97% | [7]; [18] 97% | [7]; at 50.0 µM 89.5% | [8]; at 33.0 µM 83% | [8]; at 100.0 µM 99% | [9]; at 50.0 µM 91.2% | [10]; at 33.0 µM 88% | [10]; at 50.0 µM 88.3% | [10]; at 100.0 µM 99% | [11]; at 33.0 µM 81% | [11]; at 100.0 µM 99% | [12]; at 33.0 µM 88% | [12]; at 100.0 µM 99% | [13]; at 33.0 µM 91% | [13]; at 100.0 µM 99% | [14]; [17] 84% | [14]; [18] 84% | [14]; at 50.0 µM 89.7% | [15]; at 33.0 µM 89% | [15]; at 100.0 µM 99%
inactive: [1]; at 1.2 µM 1% | [1]; at 3.7 µM 11% | [1]; at 11.0 µM 45% | [16]; at 1.2 µM -2% | [16]; at 3.7 µM 3% | [16]; at 11.0 µM 8% | [16]; at 33.0 µM 21% | [16]; at 100.0 µM 49% | [3]; at 1.2 µM -1% | [3]; at 3.7 µM -1% | [3]; at 11.0 µM 10% | [4]; at 1.2 µM 3% | [4]; at 3.7 µM 9% | [4]; at 11.0 µM 36% | [5]; at 1.2 µM -1% | [5]; at 3.7 µM 2% | [5]; [17] 50% | [5]; at 11.0 µM 17% | [5]; at 33.0 µM 69% | [5]; [18] 50% | [6]; at 1.2 µM -3% | [6]; at 3.7 µM -7% | [6]; at 11.0 µM -1% | [6]; at 33.0 µM 68% | [8]; at 1.2 µM -3% | [8]; at 3.7 µM 5% | [8]; at 11.0 µM 17% | [9]; [17] 12% | [9]; [18] 12% | [10]; at 1.2 µM -2% | [10]; at 3.7 µM -4% | [10]; [17] 27% | [10]; at 11.0 µM 24% | [10]; [18] 27% | [11]; at 1.2 µM -2% | [11]; at 3.7 µM -2% | [11]; at 11.0 µM 16% | [12]; at 1.2 µM -1% | [12]; at 3.7 µM -2% | [12]; at 11.0 µM 14% | [13]; at 1.2 µM -1% | [13]; at 3.7 µM -1% | [13]; at 11.0 µM 28% | [15]; at 1.2 µM 10% | [15]; at 3.7 µM 7% | [15]; at 11.0 µM 55%
